# Screens deposited in PubChem BioAssay by National Center for Advancing Translational Sciences (NCATS).
# FBPA coupling cs: qHTS Assay for Inhibitors of Fructose-1,6-bisphosphate Aldolase from Giardia Lamblia: Coupling assay counterscreen | coupling enzyme system counterscreen, AmpLite Red fluorescence | activity change, negative = inhibition, % at 58.2 µM, hits read low | 0.67% of 290,000 active; in the data active = activity change below about -30%
#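 Fluorescence at 525 nm excitation and 598 nm emission measured inhibition of the coupled detection system without aldolase. Compounds (at 57.5 uM final) were preincubated 10 min at room temperature with coupling enzyme reagent before a 20 min substrate/AmpLite Red step.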
# Sfp PPTase inh: qHTS Assay for Inhibitors of Bacillus subtilis Sfp phosphopantetheinyl transferase (PPTase); AID 1490, 2009; 4'-phosphopantetheinyl transferase ffp (Bacillus subtilis), Q9F4F7; 3.5% of 310,000 active; Potency, µM, for inactives: largest response in the series, negative = inhibition, hits mostly inhibitors; Biochemical Sfp PPTase activity, qHTS;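 note: the enzyme is Sfp with the accession as filed and its product quenches rhodamine fluorescence; potency is the fitted concentration of half-maximal effect; 0% = enzyme reaction without inhibitor and -100% = no enzyme wells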
#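 With Hepes-Na pH 7.6 buffer containing 10 mM MgCl2, Sfp (15 nM) modified BHQ-2-YbbR (12.5 uM) using rhodamine-CoA (5 uM). Two reads 30 minutes apart at 525/598 nm yielded each well's rate.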
# Tau ThT inhib: qHTS for Inhibitors of Tau Fibril Formation, Thioflavin T Binding; Microtubule-associated protein tau (Homo sapiens), P10636; recombinant tau K18 P301L, heparin-induced fibrillization, ThT fluorescence; Potency, µM (doses to about 57.4 µM), for the others: at the highest dose activity, negative = inhibition, usual class: inhibitors; 2.1% of 270,000 active; note: potency is the fitted concentration of half-maximal effect; nearly all actives have a fitted effect of over 55% in size
# Target sequence (P10636 561-689 P618L limits assumed): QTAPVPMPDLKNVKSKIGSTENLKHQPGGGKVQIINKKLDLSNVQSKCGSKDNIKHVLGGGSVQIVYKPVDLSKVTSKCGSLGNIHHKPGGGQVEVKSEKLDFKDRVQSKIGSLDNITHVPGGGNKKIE
#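 Recombinant human tau K18 fragment […] carrying P301L, 15 uM unlabeled plus 0.24 uM Alexa 594-labeled, was fibrillized with 20 uM heparin in 100 mM sodium acetate pH 7 for 6 hr at 37 C; 30 uM ThT fluorescence read after 1 hr.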
# Tau fibril FP: qHTS for Inhibitors of Tau Fibril Formation, Fluorescence Polarization. 0.39% of 280,000 active. K18 P301L tau heparin fibrillization, Alexa594 FP, 6 h. Microtubule-associated protein tau (Homo sapiens), P10636. Potency, µM (doses to about 57.7 µM), for the others: at the top dose activity, negative = inhibition, usual class: inhibitors; note: potency is the fitted concentration of half-maximal effect; nearly all actives have a fitted effect of over 55% in size
#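 FP of Alexa 594-tau after heparin (20 uM) induction. Substrate: human K18 P301L, 15 uM unlabeled, 0.24 uM labeled. Buffer 100 mM sodium acetate pH 7. 6 hr, 37 C.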
# Tau fluor counter: Counterscreen qHTS for Inhibitors of Tau Fibril Formation, Fluorescence Polarization; tau K18 P301L (four-repeat tau fragment) Alexa594 fluorescence, heparin fibrillization; Potency, µM (doses to about 57.7 µM), for inactives: at the top dose activity change, negative = decrease; 0.93% of 280,000 active; AID 1463, 2008; note: potency is the fitted concentration of half-maximal effect; nearly all actives have a fitted effect of over 55% in size
#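 Human K18 P301L tau (15 uM unlabeled plus 0.24 uM Alexa 594-labeled, final) in 100 mM sodium acetate pH 7 was mixed with compound and 20 uM heparin and incubated 6 hr at 37 C.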
# G9a inh: qHTS Assay for Inhibitors of Histone Lysine Methyltransferase G9a. G9a H3K9 monomethylation, AlphaScreen, 2 h. 8.8% of 350,000 active. Potency, µM (series often up to 102 µM), without a hit: top-dose activity, negative = inhibition, usual class: inhibitors. AID 504332, 2011. Histone-lysine N-methyltransferase EHMT2 (Homo sapiens), Q96KQ7; note: potency is the fitted concentration of half-maximal effect; nearly all actives have a fitted effect of over 75% in size
# Target sequence (Q96KQ7 913-1193 limits assumed): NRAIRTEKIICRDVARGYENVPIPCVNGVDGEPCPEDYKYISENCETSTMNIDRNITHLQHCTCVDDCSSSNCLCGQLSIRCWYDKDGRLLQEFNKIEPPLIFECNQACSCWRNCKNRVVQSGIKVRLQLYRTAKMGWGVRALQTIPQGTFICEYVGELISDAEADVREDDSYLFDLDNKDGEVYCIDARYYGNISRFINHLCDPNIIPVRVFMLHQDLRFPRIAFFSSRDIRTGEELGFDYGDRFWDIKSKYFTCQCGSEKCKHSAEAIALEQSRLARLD
#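 Enzyme 20 nM + cpd, 15 min RT; add b-H3K9 pep 500 nM / SAM 20 uM; 2 h RT; anti-H3K9me1 Ab 0.5 ug/mL + SA donor / anti-rabbit acceptor beads 20 ug/mL each, 10 min; AlphaScreen read.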
# Starred values were filed as active, the others as inactive; ? = inconclusive; · = not tested or not shown; [ ] = remark or other dose. A selection: hits, their analogues and other compounds. The true share with any hit is near 11%. Unless noted, calls come from the whole dose curve; as a rule, active = well fitted curve in the direction sought with a large enough effect; inconclusive = small, poorly fitted or top-dose-only effect, or another doubt; inactive = no such curve, though single readings can be large; an effect the other way counts as inactive or inconclusive. Unless noted, % is set by controls: 0 for no effect and ±100 for the full control effect.
SMILES,FBPA coupling cs,Sfp PPTase inh,Tau ThT inhib,Tau fibril FP,Tau fluor counter,G9a inh
O=S(=O)(Nc1ccc(N2CCOCC2)cc1)c1c(F)cc(F)cc1Br,-3,6%,·,·,·,40µM*
Cc1cccc(C)c1NC(=O)Cn1c(SCC(=O)NCc2ccccc2)nc2ccccc21,·,·,-4%,-5%,-7%,1%[59 µM]
Cc1cc(C)c2nc(N3CCCC(C(=O)NCc4cccc(Cl)c4)C3)sc2c1 (centres undefined),·,·,?,6%,?,-24%[59 µM]
CC(C)C[C@@H](CC(=O)N[C@@H](CCC(=O)O)CC(=O)O)NC(=O)[C@@H]1CCCC[C@H]1NC(=O)C[C@@H](NC(=O)C[C@H](CO)NC(=O)[C@@H]1CNCC[C@H]1N)C(C)C,1,-13%,-12%,-5%,-14%,·
O=C(C1CCCN(CCCc2ccccc2)C1)N1CCCCCC1 (centres undefined),4,-15%,1%,2%,8%,4.5µM*
CCCCC(=O)NC(=S)NNC(=O)CCc1ccccc1,2,-28%,·,-4%,-12%,32µM*
COc1cc(/C=N/n2c(-c3cc(C)[nH]n3)n[nH]c2=S)ccc1O,0,50µM*,-9%,4%,-4%,4µM*
COc1ccc(S(=O)(=O)Nc2nc3ccccc3nc2Nc2ccc3c(c2)OCO3)cc1,5,14%,?,3%,?,-6%[59 µM]
O=C(Nc1cccc(-c2cn3c(n2)SCC3)c1)c1ccc(Br)o1,1,14%,?,-4%,-24%,7.9µM*
Cc1ccc(OCC(=O)Nc2c3c(nn2C(C)(C)C)CS(=O)(=O)C3)cc1,·,9%,·,·,·,-10%
CCOc1ccc(N2C(=O)CC(NCCc3c[nH]c4ccccc34)C2=O)cc1 (centres undefined),2,-13%,?,2%,-16%,?
COc1cccc(CNc2nc3c(-c4cccc(C)c4)nnn3c3ccccc23)c1,·,·,5%,-14%,?,6%[59 µM]
O=C(NCc1ccccc1Br)c1ccc2c(c1)nc1n2CCOC1,·,·,-3%,6%,2%,1%[59 µM]
Cc1ccc(NC(=O)CN(C)C(=O)C(Sc2ccccc2)c2ccccc2)cc1 (centres undefined),·,·,·,·,·,-12%[59 µM]
Cn1cccc1/C=N/N1CCN(c2ccccc2)CC1,2,28µM*,?,3%,-17%,32µM*
CC(=O)N(C1=C(Cl)C(=O)c2ccccc2C1=O)C1CCCCC1,-88*,0.79µM*,4µM*,-14%,?,·
N#Cc1ccccc1OCCCNC1CCCC1,0,25%,-3%,1%,3%,20µM*
O=C(NCC1CCCCC1)c1nnc(C(=O)NCC2CCCCC2)c2c1[nH]c1ccccc12,2,-28%,-1%,-5%,-8%,·
CC1CCc2c(sc(NC(=O)C3c4ccccc4Oc4ccccc43)c2C(N)=O)C1 (centres undefined),1,-12%,3%,-13%,-20%,1%[59 µM]
O=C(COC(=O)c1ccc(S(=O)(=O)N2CCCC2)cc1)Nc1cccc(F)c1,·,·,·,·,·,5µM*
O=[N+]([O-])c1ccc(Nc2nc(NC3CCCCC3)nc(N3CCCC3)n2)cc1,-4,2%,?,-15%,?,11µM*
Cc1cccn2c(=O)c(/C=C(\C#N)c3nc4ccccc4n3C)c(Oc3ccc(Cl)cc3)nc12,·,·,?,-1%,-9%,4%[59 µM]
COc1ccc(/C=N/Nc2ccccc2C(=O)O)cc1Cn1cc([N+](=O)[O-])cn1,0,6%,?,-1%,-18%,22µM*
COc1ccc2nc(N3CCC(C)CC3)c(C#N)cc2c1,-25,40µM*,35µM*,?,?,421%[59 µM]
CCOC(=O)c1ccc(NC(=O)NNC(=O)CCc2ccc(OC)cc2)cc1,0,6%,·,·,·,·
SMILES,FBPA coupling cs,Sfp PPTase inh,Tau ThT inhib,Tau fibril FP,Tau fluor counter,G9a inh
CN1/C(=C\C(=O)COC(=O)c2ccc([N+](=O)[O-])o2)C(C)(C)c2ccccc21,-11,10%,?,11%,?,20µM*
CCOc1ccc(S(=O)(=O)n2cc(F)c(=O)[nH]c2=O)cc1,10,1%,-5%,6%,1%,·
O=[N+]([O-])C(=C1Nc2ccccc2N1)/C(Cl)=C(/Cl)Br,-3,-19%,?,?,-22%,7.9µM*
COc1ccccc1N1CCN(C(=O)c2sc3nc(C)nc(N4CCN(c5ccccn5)CC4)c3c2C)CC1,-3,-8%,·,·,·,25µM*
CCOC(=O)c1noc2ncnc(N3CCN(c4cccc(Cl)c4)CC3)c12,·,·,-18%,5%,-24%,6%[59 µM]
Cc1ccc(-c2nc(=S)c3c(n2Cc2cccnc2)CC(C)(C)OC3)cc1,1,0%,-8%,-2%,-2%,16%
CC(C)(C)C(=O)Nc1nc2c(s1)CN(Cc1ccccc1)CC2,-14,-27%,-8%,-9%,1%,18µM*
Cc1ccc(C(=O)NC(=S)Nc2ccccc2C(F)(F)F)cc1,-2,-8%,-10%,?,-16%,-43%
Cc1cccc(CNC(=O)C2CCC(=O)N(C3CC3)C2)c1 (centres undefined),·,12%,·,·,·,26%
c1cncc(-c2nc(NCc3ccc4c(c3)OCO4)c3ccccc3n2)c1,-1,45µM*,?,?,?,5%[59 µM]
CS(=O)(=O)c1ncc(Cl)c(C(=O)N(Cc2ccc(Cl)cc2)Cc2ccco2)n1,·,·,?,?,-4%,11µM*
